Data taken from PubChem BioAssay (NCI).
Several values for one entry are separate records, joined by “and”; a condition that tells them apart may be missing. Equal entries are not always repeated. The panel holds about 83,000 compounds, 20% with a hit somewhere; the sample as a whole holds those more often.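 Growth was measured after 48 h exposure to one concentration of compound in 96-well plates. Values under 10 count as active.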 Activity calls are given as the source filed them.

How the values were obtained:
Experiment in all cases: NCI-60 one-dose screen, 48 h (100 = growth as untreated, 0 = no growth, -100 = all killed)
Details in all cases: 10 µM unless noted
[1] = system: DU-145 prostate
[2] = system: K-562 leukemia
[3] = system: MALME-3M melanoma
[4] = system: MDA-MB-231 breast
[5] = system: RXF 393 renal
[6] = system: SF-268 CNS
[7] = system: SF-295 CNS
[8] = system: SF-539 CNS
[9] = system: UACC-257 melanoma
[10] = system: M14 melanoma
[11] = system: HCT-15 colon
[12] = system: HT29 colon
[13] = system: SNB-75 CNS
[14] = system: SNB-19 CNS
[15] = system: U251 CNS
[16] = system: PC-3 prostate
[17] = system: SK-MEL-5 melanoma
[18] = system: UACC-62 melanoma
[19] = system: LOX IMVI melanoma
[20] = system: SK-MEL-28 melanoma

Measured: growth

CO[C@@H]([CH2][Hg][O]C(=O)c1ccccc1)[C@@H]([CH2][Hg][O]C(=O)c1ccccc1)OC
inactive: [1] 91.4% | [2] 30.1% | [3] 35.6% | [4] 88.9% | [5] 114% | [6] 102% | [7] 106% | [8] 102% | [9] 90.7% | [10] 79.5% | [12] 95.7% | [13] 85.6% | [14] 96.5% | [15] 93.3% | [16] 88.7% | [17] 86.5% | [18] 95.2% | [19] 36% | [20] 112%
active: [11] -93.1%

CC[C@H](C)[C@H](NC(=O)[C@H]1CCCCN1C)C(=O)N(C)[C@H](C[C@@H](OC(C)=O)c1nc(C(=O)N[C@@H](Cc2ccccc2)C[C@H](C)C(=O)O)cs1)C(C)C
inactive: [3] 55.2% | [4] 28.2% | [5] 35.3% | [6] 34.2% | [9] 49.3% | [13] 31.4% | [14] 36.7% | [15] 15% | [16] 26.1% | [18] 52.8% | [20] 50.6%
active: [1] 4.56% | [2] 7.63% | [7] 8.04% | [8] -10.5% | [10] 8.87% | [11] 9.59% | [12] -18.7% | [17] -71.7% | [19] 9.84%

COC(=O)C1=CCCN(C)C1
inactive: [1] 111% and 112% | [2] 93.2% and 104% | [3] 96.2% and 109% | [4] 115% and 107% | [5] 102% and 106% | [6] 116% and 104% | [7] 97.9% and 98.3% | [8] 103% and 109% | [9] 96.8% | [10] 98% and 100% | [11] 106% and 100% | [12] 106% and 104% | [13] 103% and 90.3% | [14] 106% and 109% | [15] 107% | [16] 92.9% | [17] 102% | [18] 111% and 101% | [19] 98.3% and 99.8% | [20] 110% and 108%

O=C(NCCCN1CC1)Nc1cccc2ccccc12
inactive: [1] 104% and 102% | [2] 86.4% | [3] 75.8% and 104% | [4] 94.3% and 105% | [5] 108% and 107% | [6] 83.5% and 96.9% | [7] 114% and 88.2% | [8] 93.7% and 113% | [9] 96.9% and 94.2% | [10] 99.6% and 98.8% | [11] 106% and 100% | [12] 83.9% | [13] 105% and 102% | [14] 88.5% and 95% | [15] 87% and 86.6% | [16] 87.8% and 89.7% | [17] 107% and 93.3% | [18] 98% and 105% | [19] 95.6% and 78.4% | [20] 107% and 115%

CN1CCc2cc3c(cc2C1O)OCO3 (stereo not given)
-13.9% (active) and 105% (inactive): [17]
inactive: [1] 101% and 103% | [2] 96.7% | [3] 31% and 88.7% | [4] 97.6% and 111% | [5] 87.8% and 114% | [6] 83.2% and 101% | [7] 86.7% and 94.8% | [8] 33.5% and 93% | [9] 99.2% and 111% | [10] 102% and 99% | [11] 98.9% and 94% | [12] 96.1% and 108% | [13] 81.1% and 104% | [14] 123% and 100% | [15] 90.6% and 103% | [16] 77% and 89.3% | [18] 34.2% and 94.5% | [19] 71.4% and 102% | [20] 94.7% and 115%

Nc1ccc(P(=O)(O)O)cc1
inactive: [1] 119% and 107% | [2] 110% and 104% | [3] 101% and 95.7% | [4] 114% and 103% | [5] 117% and 102% | [6] 113% and 107% | [7] 99.5% and 93.4% | [8] 88.6% and 100% | [9] 104% and 99.2% | [10] 121% and 100% | [11] 97.4% and 95.9% | [12] 104% and 103% | [13] 95% and 94.5% | [14] 108% and 107% | [15] 102% and 94.7% | [16] 99.5% and 92.7% | [17] 110% and 107% | [18] 110% and 99.8% | [19] 89.1% and 98% | [20] 117% and 111%

O=C=Nc1ccc(Br)cc1
inactive: [1] 107% | [2] 99.6% | [3] 108% | [4] 108% | [5] 103% | [6] 111% | [7] 94.8% | [8] 110% | [9] 110% | [10] 100% | [11] 96.5% | [12] 118% | [13] 99.1% | [14] 111% | [15] 110% | [16] 78.8% | [17] 81% | [18] 97.4% | [19] 106% | [20] 110%

Cc1cc[c-]cc1.Fc1c[c-]c(-c2ccccn2)c(F)c1.[Pt+2].c1ccc([PH+](c2ccccc2)c2ccccn2)cc1
active: [3] -2.32%
inactive: [1] 59.1% | [2] 23.9% | [4] 67.8% | [5] 32.6% | [6] 62.1% | [7] 72% | [8] 72.3% | [9] 87.2% | [10] 62.1% | [11] 74.1% | [12] 22.9% | [13] 22.7% | [14] 49.5% | [15] 27% | [16] 37.4% | [17] 77.5% | [18] 64.5% | [19] 31.2% | [20] 39.4%

CO/N=C1\CC[C@]2(C)[C@H]3CC[C@]4(C)C(=O)CC[C@H]4[C@@H]3C[C@@H]3SC(N)=N[C@@]32C1
inactive: [1] 87.9% | [2] 70.7% | [3] 94% | [4] 101% | [5] 104% | [6] 93.5% | [7] 99.1% | [8] 100% | [9] 101% | [10] 86% | [11] 93.8% | [12] 93.2% | [13] 97.1% | [14] 104% | [15] 105% | [16] 85.4% | [17] 101% | [18] 79.7% | [19] 98.1% | [20] 94.5%

O=C(CCCN1CCC2(CC1)C(=O)NCN2c1ccccc1)c1ccc(F)cc1
56.9% (inactive) and -23.1% (active): [17]
inactive: [1] 79% and 34% | [2] 86% and 85.1% | [3] 96.1% and 92.9% | [4] 103% and 74.2% | [5] 116% and 105% | [6] 91.1% and 62.8% | [7] 96.3% and 63.4% | [8] 124% and 62.6% | [9] 33.6% and 21.6% | [10] 80.8% and 54% | [11] 100% and 78.4% | [12] 60.8% and 21.9% | [13] 109% and 105% | [14] 98.1% and 66.6% | [15] 98.6% and 78.7% | [16] 106% and 77.6% | [18] 102% and 65% | [19] 103% and 67.8% | [20] 114% and 120%
